According to PubChem BioAssay (NCI):
This is part of a sample that, as a whole, favours compounds with a hit. Of some 83,000 tested, about 20% had one in any assay.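 Growth was measured after 48 h exposure to one concentration of compound in 96-well plates. Values under 10 count as active.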 Calls of active or inactive are those of the source.

Key:
Assay in all cases: NCI-60 one-dose screen, 48 h (100 = growth as untreated, 0 = no growth, -100 = all killed)
Conditions in all cases: 10 µM unless noted
[1] = tested on: NCI-H23 lung
[2] = tested on: NCI-H226 lung
[3] = tested on: NCI-H322M lung
[4] = tested on: HOP-62 NSCLC
[5] = tested on: NCI-H460 lung
[6] = tested on: HOP-92 NSCLC
[7] = tested on: NCI-H522 lung
[8] = tested on: A549/ATCC NSCLC
[9] = tested on: 786-0 renal
[10] = tested on: COLO 205 colon
[11] = tested on: DU-145 prostate
[12] = tested on: K-562 leukemia
[13] = tested on: MALME-3M melanoma
[14] = tested on: MDA-MB-231 breast
[15] = tested on: RXF 393 renal
[16] = tested on: SF-268 CNS
[17] = tested on: SF-295 CNS
[18] = tested on: SF-539 CNS
[19] = tested on: UACC-257 melanoma
[20] = tested on: M14 melanoma

Measured: growth

COc1cc(C2=Nc3c(N)nc(N)nc3NC(c3cccc(Nc4ccnc5cc(C(F)(F)F)ccc45)c3)C2)cc(OC)c1OC (stereo not given)
inactive: [1] 79.5% | [2] 89.5% | [3] 86.9% | [4] 86.3% | [5] 72.5% | [6] 47.9% | [7] 97.1% | [8] 73.6% | [9] 61% | [10] 70.5% | [11] 89.6% | [12] 21.5% | [13] 90.6% | [14] 57.8% | [15] 45.1% | [16] 63.3% | [17] 82.5% | [18] 79.3% | [19] 77.7% | [20] 72.3%

COC(=O)[C@@H](Cc1c[nH]c2ccccc12)NC(=O)[C@H](Cc1ccccc1)NCc1ccncc1
inactive: [1] 97.4% | [2] 94.1% | [3] 92.8% | [4] 93.7% | [5] 104% | [6] 91.5% | [7] 73.5% | [8] 83.9% | [9] 104% | [10] 107% | [11] 108% | [12] 102% | [13] 86.5% | [14] 93.2% | [15] 103% | [16] 96.9% | [17] 106% | [18] 103% | [19] 79.4% | [20] 103%

C=C(C)[C@@H]1CC[C@]2(C#N)CC[C@]3(C)[C@H](CC[C@@H]4[C@@]5(C)CCCNC(C)(C)[C@@H]5CC[C@]43C)[C@@H]12
inactive: [1] 82.7% | [2] 96.6% | [3] 88.7% | [4] 113% | [5] 11.1% | [6] 51% | [7] 91.5% | [8] 73.2% | [9] 84.5% | [11] 65.5% | [13] 81% | [14] 57.6% | [15] 82.3% | [16] 87.1% | [17] 92.9% | [18] 84% | [19] 70.8% | [20] 64.4%
active: [10] -67.8% | [12] -26.2%

CN1CCN(Cn2nc(-c3cc(Cl)cc(Cl)c3Cl)oc2=S)CC1
inactive: [1] 90% | [2] 96% | [3] 101% | [4] 93.9% | [5] 102% | [6] 119% | [7] 91.1% | [8] 104% | [9] 94.5% | [10] 110% | [11] 108% | [12] 68.8% | [13] 101% | [14] 94.4% | [15] 99.5% | [16] 109% | [17] 87.7% | [18] 106% | [19] 77.8% | [20] 107%

O=S(=O)(c1ccc(NCSc2nc3ccccc3s2)cc1)c1ccc(NCSc2nc3ccccc3s2)cc1
inactive: [1] 102% | [2] 87.8% | [3] 103% | [4] 66.4% | [5] 104% | [6] 70.7% | [7] 69.7% | [8] 91.1% | [9] 99.6% | [10] 97.1% | [11] 106% | [12] 77.3% | [13] 90.5% | [14] 86.4% | [15] 99.1% | [16] 97.5% | [17] 98.6% | [18] 103% | [19] 94.7% | [20] 96.1%

CS(=O)(=O)Nc1cc(-c2ccc3ncnc(Nc4cccc(Cl)c4)c3c2)cnc1Cl
active: [1] 6.5% | [3] 1.07% | [4] 3.9% | [5] 7.81% | [6] -22.5% | [7] 2.07% | [8] -13.4% | [9] 5.7% | [10] -49.4% | [13] -25.7% | [14] 7.96% | [15] -44% | [17] -22.6% | [18] -22% | [19] -3.23% | [20] -2.15%
inactive: [2] 11.8% | [11] 14.5% | [12] 18.9% | [16] 13.9%

C[C@@H]1N=C(c2ccc(Cl)cc2Cl)Nc2nc3ccccn3c2C1=O
inactive: [1] 61.4% | [2] 75.7% | [3] 63.7% | [4] 52.6% | [5] 18.7% | [6] 55.9% | [7] 28.9% | [8] 40.6% | [9] 73.2% | [10] 22.3% | [11] 64.8% | [12] 23.6% | [13] 43.7% | [14] 64.6% | [15] 80.2% | [16] 58.9% | [17] 14.5% | [18] 53% | [19] 52.4% | [20] 31.1%

CN1C(=O)N(C)C2C1NN=c1s/c(=C\c3ccccc3F)c(=O)n12 (stereo not given)
inactive: [1] 33.1% | [2] 57.8% | [3] 37.3% | [4] 32.9% | [6] 76.8% | [8] 21% | [9] 36% | [11] 15.9% | [13] 44.9% | [14] 13.2% | [16] 65.5% | [17] 14.6% | [19] 54.5%
active: [5] 3.14% | [7] -8.56% | [10] 8.94% | [12] 9.52% | [15] -6.27% | [18] -23.8% | [20] 9.53%

CCOC(=O)c1cc(C(=O)c2cc(OC)cc(OC)c2)n2ccccc12
active: [20] 3.55%
inactive: [1] 67.3% | [2] 73.5% | [3] 86.3% | [4] 30% | [5] 15% | [6] 64.3% | [7] 40.9% | [8] 35.7% | [9] 36.4% | [10] 13.5% | [11] 53.8% | [12] 15.8% | [13] 31.8% | [14] 55.8% | [15] 49.6% | [16] 46.8% | [17] 26.1% | [18] 44.8% | [19] 43.9%

Cn1cc(-c2csc(-c3cn(CCO)c4ccc(F)cc34)n2)c2cccnc21
inactive: [1] 74.1% | [2] 76% | [3] 79.1% | [4] 52.6% | [5] 27% | [6] 64.8% | [7] 10% | [8] 49.8% | [9] 73.3% | [10] 46% | [11] 95.4% | [12] 18.1% | [13] 72.8% | [14] 57.9% | [15] 69.7% | [16] 77.6% | [17] 52.3% | [18] 69.9% | [19] 77.4% | [20] 35.7%

Oc1ccc(C2OCCO2)c2cccnc12
inactive: [1] 33% | [2] 23.4% | [3] 92.5% | [4] 51.6% | [5] 68.1% | [6] 68.8% | [7] 92.9% | [8] 56.3% | [9] 97.9% | [10] 63.7% | [11] 56.7% | [12] 17.3% | [13] 49% | [14] 46.6% | [15] 77% | [16] 31.1% | [17] 86.9% | [18] 36% | [19] 79.2% | [20] 25.8%

Cc1ccc(C2(C)NC(=O)N(CC(=O)Nc3cccc(C)c3)C2=O)cc1 (stereo not given)
inactive: [1] 96.5% | [2] 84.5% | [3] 102% | [4] 102% | [5] 97.8% | [6] 63.8% | [7] 77.2% | [8] 101% | [9] 104% | [10] 116% | [11] 110% | [12] 112% | [13] 100% | [14] 99.4% | [15] 101% | [16] 104% | [17] 107% | [18] 103% | [19] 101% | [20] 110%

Cc1ccc2nc(/C=C/c3ccc(N(C)C)cc3)cc(C)c2c1
active: [18] 9.33%
inactive: [1] 42.1% | [2] 64.8% | [3] 70.9% | [4] 32.4% | [5] 15.1% | [6] 25.7% | [7] 25.1% | [8] 52.3% | [9] 35.1% | [10] 23.5% | [11] 47.2% | [12] 19.8% | [13] 39.8% | [14] 38.4% | [15] 29.4% | [16] 37.3% | [17] 12.5% | [19] 62.1% | [20] 13.2%

CO[C@]12C=C/C(=C(/C(=O)OCc3cccnc3)C(=O)CCCCCCCC[C@]3(OC)C=C/C(=C(/C(=O)OCc4cccnc4)C(=O)CCCCCCCC1)O3)O2
active: [1] -75.3% | [2] -78.1% | [3] -85% | [4] -33.1% | [5] -18.3% | [6] -28.5% | [7] -39.6% | [8] -19.6% | [9] -64.1% | [10] -56.5% | [11] -95.3% | [12] 0.254% | [13] -38.4% | [14] -38.3% | [15] -75.4% | [16] -72.1% | [17] -79.1% | [18] -55.2% | [19] -43.2% | [20] -47%

CNC1=C(Br)C(=O)c2c(C(=O)OC)c(C)nc(C)c2C1=O
active: [13] -26.6%
inactive: [1] 31.8% | [2] 86.3% | [3] 81.5% | [4] 99.9% | [5] 30.4% | [6] 104% | [7] 64.3% | [8] 58.1% | [9] 102% | [10] 30.9% | [11] 57.9% | [12] 64.4% | [14] 71.6% | [15] 63.5% | [16] 73.5% | [17] 78.3% | [18] 82.8% | [19] 56.1% | [20] 31.4%

CC(C)(C)[C@H](OCc1cn([C@H]2C[C@@H](O)[C@@H](CO)O2)c(=O)[nH]c1=O)c1ccc(C#Cc2ccccc2)cc1[N+](=O)[O-]
inactive: [1] 90.2% | [2] 99.3% | [3] 47.6% | [4] 86% | [5] 10.1% | [6] 58.1% | [7] 45% | [8] 46.5% | [9] 27.8% | [10] 79.1% | [11] 86.4% | [12] 60.5% | [13] 84% | [14] 91.7% | [15] 47.2% | [16] 81.5% | [17] 82% | [18] 97.1% | [19] 83.5% | [20] 45.1%
